In PubChem BioAssay (NCATS):
Inconclusive results are not listed. Entries that show only a call come without a potency. Values without a mark were called inactive. Active and inactive are the calls of the source. The call rests on the fitted dose curve; in most records, active means well fitted curve in the direction sought with a large enough effect; inconclusive means small, poorly fitted or top-dose-only effect, or another doubt; inactive means no such curve, though single readings can be large; an effect the other way counts as inactive or inconclusive.

What was measured:
[1] = test system: Hek293T; experiment: Primary qHTS to identify gynecologic anti-cancer compounds using libraries of approved drugs and bioactive compounds (AID 1345084); settings: Gynecologic cancer cell panel viability, ATPlite luminescence, 48 h, control line for the selectivity index; series mostly up to 57.5 µM; further: nearly all actives have a fitted effect of over 55% in size
In short: (§1)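 ATP-based viability (ATPlite), 1,000 cells/well, 16 h pre-incubation, 48 h compound at 37 C, 5% CO2, 15 min RT before read.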

[2] = test system: JEG-3; experiment: as above; settings: Gynecologic cancer cell panel viability, ATPlite luminescence, 48 h; series mostly up to 57.5 µM
In short: as §1

[3] = test system: OV90; experiment: as above; settings: Gynecologic cancer cell panel viability, ATPlite luminescence, 48 h; series mostly up to 57.5 µM
In short: as §1

[4] = test system: PA-1; experiment: as above; settings: Gynecologic cancer cell panel viability, ATPlite luminescence, 48 h; series mostly up to 57.5 µM
In short: as §1

[5] = test system: SKOV3; experiment: as above; settings: Gynecologic cancer cell panel viability, ATPlite luminescence, 48 h; series mostly up to 57.5 µM
In short: as §1

[6] = test system: Tov-21-G; experiment: as above; settings: Gynecologic cancer cell panel viability, ATPlite luminescence, 48 h; series mostly up to 57.5 µM
In short: as §1

[7] = test system: Tov112D; experiment: as above; settings: Gynecologic cancer cell panel viability, ATPlite luminescence, 48 h; series mostly up to 57.5 µM
In short: as §1

[8] = test system: astro; experiment: Drug repurposing screens with cells derived from glioblastoma tumor samples (AID 1345199); settings: viability, ATP luminescence, 48 h; series mostly up to 45.9 µM; further: nearly all actives have a fitted effect of over 40% in size
In short: (§2)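 Primary testing used CD133+ neurospheres from four GBM patients, seven concentrations, 48 h exposure and ATP-based viability; confirmation added three slower-growing patient lines.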

[9] = as above; settings: GBM patient neurospheres viability, ATP luminescence, 48 h
In short: as §2
Potency means the concentration at half of the fitted maximal effect.

Compound	Potency [1]	Potency [2]	Potency [3]	Potency [4]	Potency [5]	Potency [6]	Potency [7]	Potency [8]	activity, negative = cell killing ([9]; at 91.6 µM (top of the series), tumour line A)	activity, negative = cell killing ([9]; at 91.6 µM (top of the series), tumour line B)	activity, negative = cell killing ([9]; at 91.6 µM (top of the series), tumour line D)	activity, negative = cell killing ([9]; at 99.2 µM (top of the series), tumour line C)
CC1=CC2/C=C(\C)CCC(O)C3OC(C)(C)OC3CC(=O)OC23C(=O)NC(CC(C)C)C3C1C (stereo unspecified)	inactive	inactive	inactive	inactive	inactive	inactive	inactive	–	–	–	–	–
Clc1ccc(OCC2=NCCN2)cc1Cl	inactive	inactive	inactive	inactive	inactive	inactive	inactive	–	–	–	–	–
CCN1C[C@]2(COC)[C@H](O)C[C@H](OC)[C@]34[C@@H]5C[C@]6(O)[C@H](OC(=O)c7ccccc7)[C@@H]5[C@@](O)([C@H]([C@H](OC)[C@H]23)[C@@H]14)[C@@H](O)[C@@H]6OC	inactive	inactive	inactive	inactive	inactive	inactive	inactive	–	–	–	–	–
CC(=O)OC12C(O)C(C)C3(O)C4C=C(C)C(=O)C4CC(CO)=CC3C1C2(C)C (stereo unspecified)	inactive	inactive	inactive	inactive	inactive	inactive	inactive	–	–	–	–	–
C[C@@]1(C(=O)O)CC[C@]2(C)CC[C@]3(C)C4=CC(=O)c5cc(O)c(O)cc5[C@]4(C)CC[C@@]3(C)[C@@H]2C1	inactive	inactive	inactive	inactive	inactive	inactive	inactive	–	–	–	–	–
C[C@@]12C[C@@H](c3ccoc3)OC(=O)C1CC[C@]1(C)[C@H]2[C@H]2C=C[C@]1(O)C(=O)O2 (stereo partly specified)	inactive	inactive	inactive	inactive	inactive	inactive	inactive	–	–	–	–	–
CN1CCCC1CCOC(c1cc2nccc(C(=O)O)c2[nH]1)c1ccccc1Cl (stereo unspecified)	inactive	inactive	inactive	inactive	inactive	inactive	inactive	–	–	–	–	–
C1=C2CCCN[C@H]2[C@@H]2C[C@H]1[C@H]1CCCCN1C2	inactive	inactive	inactive	inactive	inactive	inactive	inactive	–	–	–	–	–
CC(C)C1(OO)C=C2C(=O)CC3C(C)(C(=O)O)CCCC3(C)C2CC1 (stereo unspecified)	inactive	inactive	inactive	inactive	inactive	inactive	inactive	–	–	–	–	–
C/C=C(\C)C(=O)OC1CC2C(C)(C)OC(=O)CC(OC(C)=O)C2(C)C2CC(OC(=O)C(C)C)C3(C)C(c4ccoc4)CC4OC43C12C (stereo unspecified)	inactive	inactive	inactive	inactive	inactive	inactive	inactive	–	–	–	–	–
COC1=CC(=O)O[C@@H](/C=C/c2ccccc2)C1	inactive	inactive	–	inactive	inactive	inactive	inactive	–	–	–	–	–
CN1CCC[C@@H]1Cc1c[nH]c2ccc(Nc3ncccc3[N+](=O)[O-])cc12	–	inactive	inactive	inactive	inactive	inactive	inactive	–	–	–	–	–
C[CH2][Hg][S]c1ccccc1C(=O)O	–	–	–	–	–	35500 nM (active)	–	1580 nM (active)	–	–	–	–
CCCSP(=O)(OCC)SCCC	inactive	–	inactive	inactive	inactive	inactive	inactive	inactive	-29.2%	-4.25%	-15.9%	13.9%
COC1CC(OC2CCC3(C=O)C(CCC4C3CCC3(C)C(C5=CC(=O)OC5)CCC43O)C2)OC(C)C1OC1OC(CO)C(O)C(O)C1O (stereo unspecified)	398 nM (active)	–	891 nM (active)	501 nM (active)	355 nM (active)	199 nM (active)	100 nM (active)	–	–	–	–	–
CCN1CC2(COC)C3[C@@H](OC)C4C1C3(C1C[C@]3(O)[C@H](OC(=O)c5ccccc5)C1[C@]4(OC(C)=O)[C@@H](O)[C@@H]3OC)[C@H](OC)C[C@H]2O (stereo partly specified)	inactive	inactive	inactive	–	inactive	inactive	inactive	–	–	–	–	–
CN1C(=O)c2ccccc2NC(=O)[C@]12O[C@@H]2c1ccccc1	inactive	inactive	inactive	–	inactive	inactive	inactive	–	–	–	–	–
CO[C@@H]1[C@H](O)[C@@H](O[C@@H]2C[C@H]3CC[C@@H]4C(CC[C@]5(C)[C@@H](C6=CC(=O)OC6)CC[C@]45O)[C@@]3(C)[C@H](O)C2)O[C@H](C)[C@@H]1O[C@@H]1O[C@H](CO)[C@@H](O)[C@H](O)[C@H]1O (stereo partly specified)	398 nM (active)	–	2240 nM (active)	398 nM (active)	562 nM (active)	199 nM (active)	100 nM (active)	–	–	–	–	–
CC12CCC3C(CCC4(O)CC(O)CCC34C=O)C1(O)CCC2C1=CC(=O)OC1 (stereo unspecified)	1260 nM (active)	–	7080 nM (active)	1120 nM (active)	1580 nM (active)	708 nM (active)	355 nM (active)	–	–	–	–	–
O=C(O)c1ccnc2cc(C(OCCN3CCCCC3)c3ccccc3Cl)[nH]c12 (stereo unspecified)	inactive	inactive	inactive	inactive	–	inactive	inactive	–	–	–	–	–
